In ChEMBL document CHEMBL4513216, “Probing the Open Global Health Chemical Diversity Library for Multistage-Active Starting Points for Next-Generation Antimalarials” (ACS Infect Dis, 2020):
The campaign covered roughly 65,000 compounds. About 2,100 (3.2%) showed an effect of 50% or more. The median lay at about -52%. The sample holds strong results, similar compounds and a random draw of the others, so the mix is not that of the screen.

system: Plasmodium falciparum; assay: Screen against P. falciparum Asexual Blood Stage (ABS), at 5uM; format: functional, Dd2; conditions: tested at 5 uM

| Structure (SMILES) | INHIBITION |
| --- | --- |
| FC1(F)CCNCC12CCN(c1ncccn1)C2 (stereo unspecified) | 19.8% |
| Cc1ccccc1CNCc1cc(Cl)ccc1O | 75.4% |
| CC(Cc1ccc(Cl)cc1)N(C)C(=O)NCCS(C)(=O)=O (stereo unspecified) | -65.7% |
| CN1CCCC1CNC(=O)CCCOc1cccc(Br)c1 (stereo unspecified) | 71.7% |
| CC(C)c1ccc(CN2C(=O)C3(CCNCC3)Nc3ccccc32)cc1 | 82% |
| O=C(C1CCCC1)N1CCO[C@@H]2CNC[C@@H]21 | 8.33% |
| C[C@@H]1CN(Cc2cccnc2)C[C@]1(C)O | -61.6% |
| CN1CCN(Cc2ccccc2CNC(=O)c2ccc(Cl)cc2F)CC1 | 77.2% |
| Cc1n[nH]c2c1C(c1ccc(F)cc1)SCC(=O)N2 (stereo unspecified) | -4.37% |
| CN1[C@H](Cn2cccn2)C[C@@H]2CN(Cc3cccs3)CC[C@@H]21 | 75.8% |
| Cc1ccc(CN2C[C@@H]3CCN(Cc4ccncc4)C(=O)[C@H]3C2)s1 | -13.4% |
| O=S1(=O)N(c2ccccc2)C[C@@H](O)[C@]12CCNC2 | -3.43% |
| CC[C@H]1CN2CC[C@H]1C[C@@H]2CNC(=O)Nc1ccccc1 | -65.9% |
| CCCNC(=O)c1cn(C(C)(C)C)c2ncccc12 | -149% |
| CC(C)Oc1ccc(C(O)CNCc2ccccc2C(F)(F)F)cc1 (stereo unspecified) | 83.2% |
| Cc1ccnc(OC[C@@]23CCO[C@@H]2CCN(C2CCC2)C3)n1 | -9.15% |
| Cc1nc(O)cc(CN2CC=C(c3cnn(-c4ccccc4)c3)CC2)n1 | -90.2% |
| O=C(c1ccccc1)N1CCO[C@@H]2CNC[C@@H]21 | -70.7% |
| CC(NCCc1nccn1Cc1ccccc1)c1cccs1 (stereo unspecified) | 86.8% |
| CCn1ccnc1CN1CCCC1C(=O)Nc1nccs1 (stereo unspecified) | 85% |
| CCNCCc1nc2cc(F)ccc2[nH]1 | -115% |
| O=C(NCCc1ccccc1)NCCN1CCC(c2cccs2)CC1 | 77.6% |
| CN(C[C@H]1CN2CC[C@H]1C[C@@H]2CNC(=O)c1ccco1)c1ccccc1 | 71.2% |

| Structure (SMILES) | INHIBITION |
| --- | --- |
| O=C(c1cc2ccccc2[nH]c1=O)N1CCC2(CCCNC2)C1 (stereo unspecified) | -49.9% |
| CCOC(=O)N1CCCC2(CCCNC2)C1 (stereo unspecified) | -33% |
| Cc1nc2c(c(NCc3nc4ccccc4s3)n1)CCNCC2 | 71.3% |
| COCC1CC2(CCN(c3ccccn3)CC2)CN1C(C)C (stereo unspecified) | -41% |
| COc1ccc2c(c1)c(C(=O)Nc1nnn[nH]1)cn2C | 10.8% |
| Cc1ncsc1CN1C[C@@H]2CCCO[C@@H]2[C@H](Nc2ccccn2)C1 | -27.2% |
| Cc1nn(C)c(C)c1C(C(=O)O)N1CC=C(c2ccccc2)CC1 (stereo unspecified) | -74.2% |
| Cc1cc(C)nc(Nc2ccc(C3CCCCN3)cn2)n1 (stereo unspecified) | -64.1% |
| CCCn1cc(C(=O)NCCS(N)(=O)=O)c2ccccc21 | -25.6% |
| O=S(=O)(Cc1ccccc1Cl)NCCCN1CCCC1 | 79.2% |
| CN(C)CCN(Cc1cccnc1)C(=O)c1ccn(-c2ccccc2)n1 | 87.4% |
| NC(=O)CN1CCCN(C(=O)Cc2ccc(F)cc2)CC1 | -158% |
| Cc1cnn(CCNCc2csc(-c3ncccn3)n2)c1 | 71.5% |
| CC(C)(C)CN1CCCC2(CCN(C(=O)c3ccc(O)nc3)C2)C1 (stereo unspecified) | -154% |
| COCC(C)NC(=O)c1cn(C(C)(C)C)c2ncccc12 (stereo unspecified) | -120% |
| CC(C)c1nccc([C@H]2C[C@@H]3CCN(Cc4ccoc4)C[C@H]3O2)n1 | -81.1% |
| Cc1ccc(CNC(CN2CCN(C)CC2)c2ccccc2)cc1 (stereo unspecified) | 79.5% |
| NCC1CCN(c2nc(C3CCCC3)nc3c2CCNCC3)C1 (stereo unspecified) | 93.5% |
| CCC(CC)(CN)NC(C)c1ccccc1 (stereo unspecified) | 83.4% |
| COc1ccc(CN2C[C@H]3CCC[C@@H](CN(C)C4CC4)[C@H]3C2)cn1 | 78.2% |
| CC(Cc1ccc(Cl)cc1)NC(=O)Nc1cnn(CC(N)=O)c1 (stereo unspecified) | 22.5% |
| COCCN1CC[C@]2(CN(Cc3cccnc3)C[C@H]2C)C1=O | 25.1% |
| COCCN1CCC2(COCc3cnc(-c4ccccc4)nc32)C1 (stereo unspecified) | 31.2% |

| Structure (SMILES) | INHIBITION |
| --- | --- |
| Cn1ncc2c(N3CCCN4CCC[C@H]4C3)nc(C(C)(C)C)nc21 | -68.8% |
| CC(C)(CNc1ccc(C#N)c(C(F)(F)F)c1)C(N)=O | -66.3% |
| COCC1CN(c2ccc(C#N)c(Cl)c2)CCO1 (stereo unspecified) | -35.5% |
| CC(C)N1CCC2(CC1)NC(=O)c1cc(Br)ccc1-n1nnnc12 | -84.6% |
| O=C1CO[C@@H]2CN(Cc3cccs3)C[C@H]2N1Cc1cccnc1 | -28.4% |
| O=C(Nc1cccnc1)[C@@H]1COC[C@H]2CN(C3CCCC3)C[C@H]21 | -20.2% |
| O=C1CCCN1CCN1CC=C(c2cnn(C3CCS(=O)(=O)C3)c2)CC1 (stereo unspecified) | -88.6% |
| c1ccc(CN2CCOCC3(CCN(C4CCOCC4)C3)C2)cc1 (stereo unspecified) | 82.2% |
| CC1(C)CC(N(Cc2cccnc2)Cc2cccc(F)c2)CC(C)(C)N1 | 76.6% |
| COCCN1CCN(c2ccc(C)nn2)Cc2cccnc21 | -2.72% |
| CNC(=O)[C@@H]1C[C@H]2CN(Cc3c(C)noc3C)C[C@H]2N1C(C)C | -39.8% |
| CC(C)CN1C[C@@H]2C[C@H](C(=O)Nc3cccnc3)[C@H](C1)O2 | -48.5% |
| CC(C)NC(=O)C1CCC2(CCNCC2)C1 (stereo unspecified) | -81.9% |
| Cc1nnc(N2CCCC3(CN(Cc4ccncc4)CCO3)C2)o1 (stereo unspecified) | -78.8% |
| CCOCC(O)CN1CCN(C(=O)Cc2ccc3c(c2)CCC3)CC1 (stereo unspecified) | 69.6% |
| CN(C)[C@@H]1CCN(c2ncccn2)[C@H]1Cc1ccccc1 | 78.1% |
| CCOCCNC1(c2ccc(Cl)cc2)CCOCC1 | 27.1% |
| Cc1ccc2c(c1)C(NC1CC1)CC21CCNCC1 (stereo unspecified) | 83.2% |
| CN1CCN(S(=O)(=O)C2CC2)Cc2cccnc21 | -77.8% |
| CC(Nc1ncnc2c1CCNC2)c1ccc2c(c1)CCCC2 (stereo unspecified) | 71.2% |
| CCOCCC(=O)N1C[C@@H]2CC[C@H]1CN(Cc1ccncc1)C2 | -31.8% |
| CC(C)N1CCO[C@H]2CN(C(=O)Cc3ccsc3)C[C@H]21 | -23.1% |
| Cc1ccccc1CC(=O)N1C[C@@H]2CC[C@H]1CN(Cc1cccnc1)C2 | -11.4% |

| Structure (SMILES) | INHIBITION |
| --- | --- |
| c1ccc(COC[C@H]2CC[C@H]3[C@H](CCN3Cc3ccco3)O2)nc1 | -63.4% |
| O=C1NC2(CCCCC2)c2nnnn2-c2ccc(Br)cc21 | -67.2% |
| COc1ccc(C(C)NCc2ccsc2)cc1Cn1cccn1 (stereo unspecified) | 73.1% |
| Cc1cc(CN2CC[C@@H]3O[C@@H](c4nnc(C)o4)C[C@H]3C2)no1 | -68.8% |
| CCOc1ccc(CNCC(O)c2ccccc2)cc1Cl (stereo unspecified) | 89.4% |
| CNc1nccnc1C1CCN(C(C)C)CC1 | 10.5% |
| Cc1ccc2[nH]c(C3CCN(C)CC3)nc2c1 | -40.2% |
| Cc1cc(CNC(=O)CCc2ccc(S(N)(=O)=O)cc2)no1 | -28.2% |
| COc1ccccc1CCN(C)Cc1nc(N)nc(N(C)C)n1 | 69.9% |
| COCc1cncc2c1CCN(Cc1ccccn1)C2 | -65.2% |
| CCN(Cc1c(F)cccc1Cl)c1cc(C2CCNCC2)nc(C)n1 | 76.4% |
| CCC1(CC)Cc2ccccc2-c2nc(CN(C)C)nc(O)c21 | 74.6% |
| CN1CCCC(c2cccc(-c3cccc(F)c3)n2)C1 (stereo unspecified) | 74% |
| Cc1noc(C)c1CN1CC[C@H]2C[C@H](c3ccncn3)O[C@@H]2C1 | -66.9% |
| Cc1cc(C)nc(-n2nc(C)c3c2NC(=O)CSC3c2cnn(C)c2)n1 (stereo unspecified) | -48.5% |
| CCC(CC)NCC(C)Oc1cccnc1 (stereo unspecified) | -116% |
| CN1CCN(C(=O)c2cn(Cc3ccccc3)c3ncccc23)CC1 | -70.4% |
| COc1ncccc1CN1C[C@H]2CCN(C(C)C)C[C@H]2C1 | 9.06% |
| c1cnc(N2CC3(CCN(Cc4ccncc4)C3)C2)nc1 | -104% |
| COc1ccc(C(=O)NCCCOC(C)c2ccccc2)c(OC)c1 (stereo unspecified) | 78.9% |
| O=C(c1ccco1)N1C[C@H]2CCCN(Cc3ccncc3)[C@H]2C1 | -19.6% |
| CN(Cc1cc(C2CC2)on1)C(=O)CN1CC(c2ccccc2)CC1=O (stereo unspecified) | -67.9% |
| CCCN1CCN(C(=O)Cc2cccnc2)[C@H]2CS(=O)(=O)C[C@H]21 | -103% |

| Structure (SMILES) | INHIBITION |
| --- | --- |
| c1cnc(N2CCC3(CN(CC4CCOC4)C3)C2)nc1 (stereo unspecified) | -15.6% |
| Cc1cc(CC(=O)N2CCN(CC(C)C)[C@@H]3CS(=O)(=O)C[C@@H]32)ccc1F | -48.2% |
| CC(C)NC(=O)[C@H]1C[C@@H]2[C@@H](C1)OCCN2Cc1cccnc1 | -95.4% |
| Cc1ccc(NC(=O)N2CCC(CO)(Nc3ccccc3)CC2)cc1 | -31.275% |
| Cn1ccc2c(C(=O)NC3CN4CCC3CC4)cccc21 (stereo unspecified) | 3.44% |
| c1ccc(C(Cn2cnnc2)N2CCOCC2)nc1 (stereo unspecified) | -29.3% |
| COCC(=O)N1C[C@H]2CNC[C@@]2(C(=O)NCc2c(C)noc2C)C1 | -53.3% |
| CCC(=O)N1CCN(Cc2cnc(C)nc2)[C@H]2CS(=O)(=O)C[C@H]21 | -106% |
| O=c1cc(CN2CC[C@@H]3CC[C@H](C2)N3)c2cccc3c2n1CCC3 | -41.1% |
| CC(C)NC(=O)N1CCOC2(CCCNC2)C1 (stereo unspecified) | -67.8% |
| Cc1ccc(N2CCO[C@H]3CN(Cc4nccs4)C[C@H]32)nn1 | -168% |
| CCc1c(C)[nH]c(C2(N)CCCC2)nc1=O | -43.5% |
| CCC(C)Oc1ccc(CNCCc2c[nH]cn2)cc1Cl (stereo unspecified) | 91.9% |
| c1cncc(C(Cn2cnnc2)N2CCOCC2)c1 (stereo unspecified) | -88.3% |
| O=C(N1CCCC1)C1(Cc2ccc(-c3cccs3)cc2)CCNC1 (stereo unspecified) | 84.5% |
| Cc1cccc(CN2CC3C[C@]3(NC(=O)c3ccco3)C2)n1 (stereo partly specified) | -83.2% |
| CC(C)N1CCC2(CC1)C(=O)N(c1cccnc1)c1c(F)cccc12 | 49.8% |
| O=C(Nc1ccc(Cn2cccn2)cc1)N1CCC2(CC1)OCCO2 | -153% |
| CC(C)COC(=O)N1CCC2(CCNC2)C1 (stereo unspecified) | -93.7% |
